DT40 TDP1 CPT = growth inhibition of DT40 Tdp1-/-;hTDP1 cells with camptothecin (screen for TDP1 inhibitors); chicken DT40 Tdp1-/-;hTDP1 cells + 20 nM CPT, ATP luminescence, 48 h; Potency, µM (highest dose often 46.2 µM), hits mostly inhibitors; actives 12% (n = 420,000); AID 686979; further: nearly all actives have a fitted effect of over 55% in size
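Chicken DT40 Tdp1-/- cells complemented with human TDP1, 400 cells/well, exposed to compounds plus 20 nM camptothecin for at least 48 h at 37 C; viability read as ATP content by CellTiter-Glo luminescence.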
12-LOX inh = blocks human arachidonate 12S-lipoxygenase; purified 12hLO, xylenol orange hydroperoxide absorbance; Potency, µM (titrated, usually from 108 µM), hits mostly inhibitors; actives 1.1% (n = 580,000)
Target sequence (P18054 whole entry, looked up): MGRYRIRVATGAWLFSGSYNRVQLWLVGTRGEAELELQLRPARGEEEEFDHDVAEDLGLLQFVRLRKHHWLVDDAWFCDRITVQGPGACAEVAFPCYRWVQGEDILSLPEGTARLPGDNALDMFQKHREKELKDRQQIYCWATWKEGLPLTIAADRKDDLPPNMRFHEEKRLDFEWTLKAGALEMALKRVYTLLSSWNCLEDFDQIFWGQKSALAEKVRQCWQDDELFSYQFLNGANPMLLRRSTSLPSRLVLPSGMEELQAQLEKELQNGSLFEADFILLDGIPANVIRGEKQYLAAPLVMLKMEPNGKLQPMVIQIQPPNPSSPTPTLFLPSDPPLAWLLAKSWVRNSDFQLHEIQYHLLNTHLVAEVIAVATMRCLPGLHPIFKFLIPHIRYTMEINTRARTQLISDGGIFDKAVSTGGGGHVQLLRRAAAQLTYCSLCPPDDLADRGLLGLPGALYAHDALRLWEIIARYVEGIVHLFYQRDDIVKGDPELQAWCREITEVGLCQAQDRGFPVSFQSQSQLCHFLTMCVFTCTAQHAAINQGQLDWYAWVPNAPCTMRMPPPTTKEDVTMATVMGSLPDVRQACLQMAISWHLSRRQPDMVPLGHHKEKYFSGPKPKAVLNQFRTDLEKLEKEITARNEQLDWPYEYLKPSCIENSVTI
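Purified human 12hLO at 150 nM in 25 mM Hepes, 0.01% Triton X-100, pH 7.0, preincubated 15 min at room temperature with compound. Reaction started with 40 uM arachidonic acid, 30 min at room temperature. Hydroperoxide measured by Fe-xylenol orange, 573/405 nm absorbance ratio.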
HT1080-NT tox = kills 2HG-producing HT-1080-NT fibrosarcoma cells; HT-1080-NT fibrosarcoma viability, CellTiter-Glo ATP luminescence, 48 h; Potency, µM (titrated, usually from 46.1 µM), usual class: cytotoxic; actives 1.6% (n = 360,000); AID 686970;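 further: NT is the 2HG producing partner of a matched IDH1 knockdown line; nearly all actives have a fitted effect of over 55% in size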
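Fibrosarcoma NT cells, 750 per well in 5% FBS RPMI, were exposed to compound for 48 hours. Viability: CellTiter-Glo luminescence.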
IL1B secr inh = inhibitors of inflammasome signaling (IL-1 beta secretion) | THP-1 LPS/ATP IL-1B secretion, AlphaLISA, 16 h; hits give low values | activity change, % at 57.5 µM | actives 4.7% (n = 360,000) | AID 743279; in the data active means activity change below about -50%; inconclusive means mostly about -30% to -49%
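THP-1 cells pretreated 1 hr with compounds (up to 57.5 uM final), then stimulated with LPS (250 ng/mL final) plus ATP (1.25 mM final); secreted IL-1B measured by AlphaLISA after 16 hr, decreased signal indicating inhibition.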
DT40 TDP1 no CPT = qHTS for Inhibitors of human tyrosyl-DNA phosphodiesterase 1 (TDP1): qHTS in cells in absence of CPT. DT40 Tdp1-/- hTDP1 cells, no CPT, ATP luminescence, 48 h. Potency, µM (titrated, usually from 46.2 µM), actives largely listed as inhibitors. actives 15% (n = 420,000); further: nearly all actives have a fitted effect of over 55% in size
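Chicken DT40 Tdp1-/- cells complemented with human TDP1, screened without camptothecin (DMSO vehicle only), 400 cells/well. Compounds pin-transferred, cells incubated at 37 °C for at least 48 hr. Growth read as ATP-dependent luminescence (CellTiter-Glo, 30 min at RT).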
HT1080 IDH1KD tx = kills HT-1080 cells with IDH1 knockdown; HT-1080 IDH1 knockdown viability, ATP luminescence, 48 h; AID 686971; actives 2% (n = 360,000); Potency, µM (highest dose often 46.1 µM), most hits filed as cytotoxic
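Knockdown cells (IDH1KD HT-1080) received compounds 2 h after plating at 750 cells/well and were kept 48 h at 37 °C in 5% FBS RPMI. A CellTiter-Glo luminescence read gave % activity for curve fitting.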
Large screens that a line does not name were inactive. Only a selection was taken, and hits are over-represented in it overall. Unless noted, the call rests on the fitted dose curve; in most records, active means well fitted curve in the direction sought with a large enough effect; inconclusive means small, poorly fitted or top-dose-only effect, or another doubt; inactive means no such curve, though single readings can be large; an effect the other way counts as inactive or inconclusive.

CCCCNC(=S)N(CCN(CC)CC)Cc1cc2cc3c(cc2[nH]c1=O)OCCO3	DT40 TDP1 CPT 26µM, IL1B secr inh inconclusive, DT40 TDP1 no CPT inconclusive
C=C(C)c1cccc(C(C)(C)NC(=O)Nn2cnnc2)c1	DT40 TDP1 no CPT 0.82µM
Cc1cc(/C=N\NC(=O)COc2cccc3cccnc23)c(C)n1-c1ccc(Br)cc1	DT40 TDP1 CPT inconclusive
CCN1CCN(CCN2CC3(CCN(C4CCOCC4)CC3)OC2=O)CC1	none (no result: DT40 TDP1 CPT, HT1080-NT tox, IL1B secr inh, DT40 TDP1 no CPT, HT1080 IDH1KD tx)
CCc1ccccc1N1C(=O)N(Cc2cccc(Cl)c2)c2ccccc2S1(=O)=O	DT40 TDP1 CPT inconclusive, DT40 TDP1 no CPT inconclusive (no result: HT1080-NT tox, IL1B secr inh, HT1080 IDH1KD tx)
C[C@@H]1CN([C@H](C)CO)C(=O)c2cc(NC(=O)Nc3ccc(F)cc3)ccc2O[C@@H](C)CCCCO[C@H]1CN(C)S(=O)(=O)c1cccs1	DT40 TDP1 CPT inconclusive, 12-LOX inh inconclusive, IL1B secr inh inconclusive, DT40 TDP1 no CPT 26µM, HT1080 IDH1KD tx inconclusive
CCOC(=O)c1c(CSc2ccccc2)oc2cc(Br)c(O)c(CN(C)C)c12	DT40 TDP1 CPT 16µM, DT40 TDP1 no CPT inconclusive
Cc1nc(-c2cnccn2)n(CC(=O)Nc2cccc(Cl)c2)c(=O)c1C	none (no result: DT40 TDP1 CPT, HT1080-NT tox, IL1B secr inh, DT40 TDP1 no CPT, HT1080 IDH1KD tx)
O=C(c1ccc(=O)oc1)N1CCCc2ccccc21	DT40 TDP1 CPT inconclusive, 12-LOX inh inconclusive, DT40 TDP1 no CPT 16µM
CCn1cnnc1-c1nn(C)c2c1CN(C(=O)c1[nH]nc3c1CCc1cc(OC)ccc1-3)CC2	none (no result: DT40 TDP1 CPT, HT1080-NT tox, IL1B secr inh, DT40 TDP1 no CPT, HT1080 IDH1KD tx)
COc1ccc(C(=O)Nc2sc3c(c2C#N)CCN(C(C)=O)C3)cc1	DT40 TDP1 CPT 3.3µM, HT1080-NT tox 8.2µM, DT40 TDP1 no CPT 4.1µM, HT1080 IDH1KD tx 5.8µM
COc1ccc(NC(=O)Cn2c(C)cc3nc4n(c(=O)c32)CCCC4)cc1Cl	none (no result: DT40 TDP1 CPT, HT1080-NT tox, IL1B secr inh, DT40 TDP1 no CPT, HT1080 IDH1KD tx)
Cc1ccc(S(=O)(=O)NC(=O)C2(C)CCN2C(=O)Cc2ccc(C(C)(C)C)cc2)cc1 (configuration not stated)	none
COc1ccc(-c2nc3cnc(N4CCOCC4)nc3n(CCC#N)c2=O)cc1	12-LOX inh inconclusive (no result: HT1080-NT tox, IL1B secr inh, HT1080 IDH1KD tx)
COc1cccc(-c2cc(NCc3ccc(OC)cc3OC)ncn2)c1	DT40 TDP1 CPT 10.3µM, DT40 TDP1 no CPT 13µM (no result: HT1080-NT tox, IL1B secr inh, HT1080 IDH1KD tx)
Cc1cc(C2=NNC(=Nc3ccccc3)SC2)c(C)n1C	DT40 TDP1 CPT inconclusive, 12-LOX inh 14µM, DT40 TDP1 no CPT inconclusive
CCCN(N=Nc1cccc([N+](=O)[O-])c1)c1cccc([N+](=O)[O-])c1	DT40 TDP1 CPT inconclusive, IL1B secr inh -51, DT40 TDP1 no CPT inconclusive
Cc1ccc(OCC(O)Cn2c(=N)n(CCN3CCCCC3)c3ccccc32)cc1 (configuration not stated)	DT40 TDP1 CPT 5.2µM, HT1080-NT tox 16µM, IL1B secr inh -50, DT40 TDP1 no CPT 23µM, HT1080 IDH1KD tx inconclusive
CCCc1c(C)c2cccc(C)c2[nH]c1=O	DT40 TDP1 CPT inconclusive, DT40 TDP1 no CPT inconclusive
O=C(COc1ccc2nncn2n1)N1CCCC(c2ccn[nH]2)C1 (configuration not stated)	none (no result: DT40 TDP1 CPT, HT1080-NT tox, IL1B secr inh, DT40 TDP1 no CPT, HT1080 IDH1KD tx)
COc1ccc(C(O)Cn2c(=N)n(CCCN(C)C)c3ccccc32)cc1 (configuration not stated)	DT40 TDP1 CPT inconclusive, DT40 TDP1 no CPT inconclusive
N#Cc1cccc(NC(=O)c2cc3c(s2)-c2ccc(Cl)cc2SC3)c1	DT40 TDP1 CPT 26µM, 12-LOX inh inconclusive, DT40 TDP1 no CPT 23µM (no result: HT1080-NT tox, IL1B secr inh, HT1080 IDH1KD tx)
O=C(CCNC(=O)c1ccccc1Cl)NN=Cc1ccccc1[N+](=O)[O-]	DT40 TDP1 CPT inconclusive, DT40 TDP1 no CPT inconclusive
O=C(Cn1cncn1)NCc1ccc(Cl)cc1	none

Screens deposited in PubChem by National Center for Advancing Translational Sciences (NCATS).
